# Laboratory results from PubChem BioAssay (NCATS).
# Results filed as inconclusive are left out. A call without a number means that no potency is given here. A number with no mark means an inactive call. The source made the active and inactive calls. Calls follow the shape of the dose curve; as a rule, active = well fitted curve in the direction sought with a large enough effect; inconclusive = small, poorly fitted or top-dose-only effect, or another doubt; inactive = no such curve, though single readings can be large; an effect the other way counts as inactive or inconclusive.
# What was measured:
# CRL-7250 = normal cell line; test: Cytotoxic Profiling of Annotated Libraries Using Quantitative High-Throughput Screening (AID 1296008); conditions: Five cell lines viability, CellTiter-Glo ATP luminescence, 48-72 h; max response: stronger effect = lower value; also: nearly all actives have a fitted effect of over 60% in size; also: potency is read from the fitted curve at half-maximal effect
# Summary of the method: (§1)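 Compounds were pin-transferred onto cells and incubated 48 or 72 hr at 37 degree Celsius, 95% humidity. CellTiter-Glo was added, plates sat 10 min at room temperature, then ATP-coupled luminescence was imaged as the viability read-out.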
# HEK293 = test: as above; conditions: Five cell lines viability, CellTiter-Glo ATP luminescence, 48-72 h; max response: stronger effect = lower value
# Summary of the method: as §1
# HaCat [1] = test: as above; conditions: Five cell lines viability, CellTiter-Glo ATP luminescence, 48-72 h; max response: stronger effect = lower value
# Summary of the method: as §1
# KB-3-1 = test: as above; conditions: Five cell lines viability, CellTiter-Glo ATP luminescence, 48-72 h; max response: stronger effect = lower value
# Summary of the method: as §1
# NIH3T3 = test: as above; conditions: Five cell lines viability, CellTiter-Glo ATP luminescence, 48-72 h; max response: stronger effect = lower value
# Summary of the method: as §1
# HACAT [2] = test: qHTS assay to identify novel small-molecules to repurpose for Merkel cell carcinoma treatment (AID 1296009); conditions: MCC and control cell lines, CellTiter-Glo viability, 72 h; at 44.8 µM (top of the series) unless noted; also: nearly all actives have a fitted effect of over 60% in size
# Summary of the method: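 Cells exposed to NPC (8-point) and MIPE (11-point) compound dilutions for 72 hr at 37 degree celsius; viability read by CellTiter-Glo luminescence, normalized to no-cell and DMSO in-plate controls.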
# C33A = test: Primary qHTS to identify gynecologic anti-cancer compounds using libraries of approved drugs and bioactive compounds (AID 1345084); conditions: Gynecologic cancer cell panel viability, ATPlite luminescence, 48 h; series mostly up to 57.5 µM; also: nearly all actives have a fitted effect of over 55% in size
# Summary of the method: (§2)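 Cytotoxicity screen measuring ATP content by luciferase luminescence. Each compound is applied at five concentrations for 48 h at 37 C with 5% CO2.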
# CAOV3 = test: as above; conditions: Gynecologic cancer cell panel viability, ATPlite luminescence, 48 h; series mostly up to 57.5 µM
# Summary of the method: as §2
# CASKI = test: as above; conditions: Gynecologic cancer cell panel viability, ATPlite luminescence, 48 h; series mostly up to 57.5 µM
# Summary of the method: as §2
# Es-2 = test: as above; conditions: Gynecologic cancer cell panel viability, ATPlite luminescence, 48 h; series mostly up to 57.5 µM
# Summary of the method: as §2
# HeLa = test: as above; conditions: Gynecologic cancer cell panel viability, ATPlite luminescence, 48 h; series mostly up to 57.5 µM
# Summary of the method: as §2
# Hek293T = test: as above; conditions: Gynecologic cancer cell panel viability, ATPlite luminescence, 48 h, control line for the selectivity index; series mostly up to 57.5 µM
# Summary of the method: as §2
# JEG-3 = test: as above; conditions: Gynecologic cancer cell panel viability, ATPlite luminescence, 48 h; series mostly up to 57.5 µM
# Summary of the method: as §2
SMILES,outcome (CRL-7250),max response (HEK293) [%],outcome (HaCat [1]),outcome (KB-3-1),max response (NIH3T3) [%],outcome (HACAT [2]),Potency (C33A),Potency (CAOV3),outcome (CASKI),Potency (Es-2),Potency (HeLa),Potency (Hek293T),Potency (JEG-3),max response (CRL-7250) [%],max response (KB-3-1) [%],outcome (NIH3T3),Potency (HEK293)
CN(C)c1ccc(C2O[C@@H](c3ccccc3)C[C@H](c3ccccc3)O2)cc1 (some centres undefined),inactive,-10.1,inactive,inactive,4.55,inactive,inactive,inactive,inactive,inactive,inactive,inactive,inactive,–,–,–,–
COC(=O)[C@H](Cc1cccc(C(=N)N)c1)[C@@H](C)NC(=O)c1ccc(-c2cc[n+]([O-])cc2)cc1,–,3.53,inactive,inactive,0.404,inactive,inactive,inactive,inactive,inactive,inactive,inactive,inactive,-2.22,–,–,–
COc1cc(CCCO)ccc1O[C@@H]1O[C@H](CO)[C@@H](O)[C@H](O)[C@H]1O,inactive,0.679,inactive,inactive,-1.2,inactive,inactive,inactive,inactive,inactive,inactive,inactive,inactive,–,–,–,–
CCCCC(=O)N1c2ccccc2NC2=C(C(=O)CCC2)C1c1ccccc1Cl (centres undefined),inactive,-3.83,inactive,–,-4.77,inactive,inactive,inactive,inactive,inactive,inactive,inactive,inactive,–,6.63,–,–
CC1=C[C@@H]2[C@H]3[C@@H]4O[C@@](C)(CC[C@H]4O)[C@H]3CC(=O)[C@]23C(=O)N[C@@H](CC(C)C)[C@@H]3[C@@H]1C,inactive,4.29,inactive,–,–,inactive,inactive,inactive,inactive,inactive,inactive,inactive,inactive,–,9.19,inactive,–
C[C@@H]1O[C@@H](OC[C@H]2O[C@@H](OCc3ccccc3)[C@H](O)[C@@H](O)[C@@H]2O)[C@H](O)[C@H](O)[C@H]1O,inactive,-5.01,inactive,–,0.0365,inactive [at 17.4 µM],inactive,inactive,inactive,inactive,inactive,inactive,inactive,–,-7.21,–,–
OC[C@H]1O[C@@H](Oc2cc(O)cc(-c3cc4ccc(O[C@@H]5O[C@H](CO)[C@@H](O)[C@H](O)[C@H]5O)cc4o3)c2)[C@H](O)[C@@H](O)[C@@H]1O,–,-2.42,inactive,–,-3.34,inactive [at 17.4 µM],inactive,inactive,inactive,inactive,inactive,inactive,inactive,-9.86,0.0792,–,–
Cc1cc(-c2nncc3c(C(C)(C)C)c(OCc4ncnn4C)nn23)no1,inactive,-4.36,inactive,–,1.34,inactive,inactive,inactive,inactive,inactive,inactive,inactive,inactive,–,6.49,–,–
C=C(C(=O)O)[C@@H]1CC[C@@]2(C)CCC[C@@](C)(O)[C@@H]2C1,–,-3.93,inactive,–,1.2,inactive,inactive,inactive,inactive,inactive,inactive,inactive,inactive,-2.07,5.56,–,–
C=CC(C)(O)CC/C=C(\C)COC1O[C@H](CO)[C@@H](O)[C@H](O)[C@H]1O (some centres undefined),–,0.0631,inactive,–,3.77,inactive,inactive,inactive,inactive,inactive,inactive,inactive,inactive,-13.2,1.01,–,–
C=C(C)[C@@H]1CC[C@]2(C(=O)O)CC[C@]3(C)[C@H](CCC4[C@@]5(C)CCC(=O)C(C)(C)C5C(O)C[C@]43C)C12 (some centres undefined),–,–,inactive,–,-1.28,inactive [at 17.4 µM],inactive,inactive,inactive,inactive,inactive,inactive,inactive,-6.3,-20.6,–,4.47 µM (active)
COc1cc(O)cc2c1C(=O)OC(C)CCCCCCC2 (centres undefined),–,-6.62,inactive,inactive,-11.2,inactive,inactive,inactive,inactive,inactive,inactive,inactive,inactive,0.54,–,–,–
COc1ccc(-n2[nH]c3c(cnc4ccccc43)c2=O)cc1,–,-1.19,inactive,inactive,3.94,inactive,inactive,inactive,inactive,inactive,inactive,inactive,inactive,1.83,–,–,–
